High-throughput results from PubChem BioAssay.
Six1-Eya2 inh – Six1/Eya2 interaction inhibition; Q15475+O00167; AlphaScreen GST-Six1/His-Eya2 binding, biochemical; hits give low values; activity change, % (test concentration not listed); actives 0.56% (n = 360,000)
Target sequence (O00167 whole entry, looked up): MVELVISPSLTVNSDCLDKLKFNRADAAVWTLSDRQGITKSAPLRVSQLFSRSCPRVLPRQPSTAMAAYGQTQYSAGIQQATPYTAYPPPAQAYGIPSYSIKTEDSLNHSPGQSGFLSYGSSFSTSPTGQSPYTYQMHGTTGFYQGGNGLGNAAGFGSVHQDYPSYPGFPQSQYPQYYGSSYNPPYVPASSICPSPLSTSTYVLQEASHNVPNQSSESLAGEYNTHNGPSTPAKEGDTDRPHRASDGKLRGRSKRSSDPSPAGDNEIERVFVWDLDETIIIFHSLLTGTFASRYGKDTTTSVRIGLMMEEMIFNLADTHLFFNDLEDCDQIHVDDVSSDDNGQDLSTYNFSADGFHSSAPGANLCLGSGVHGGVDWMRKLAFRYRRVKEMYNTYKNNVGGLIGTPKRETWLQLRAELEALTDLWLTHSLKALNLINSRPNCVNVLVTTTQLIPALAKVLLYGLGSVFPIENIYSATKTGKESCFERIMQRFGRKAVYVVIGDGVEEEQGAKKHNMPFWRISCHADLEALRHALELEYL
Target sequence (Q15475 whole entry, looked up): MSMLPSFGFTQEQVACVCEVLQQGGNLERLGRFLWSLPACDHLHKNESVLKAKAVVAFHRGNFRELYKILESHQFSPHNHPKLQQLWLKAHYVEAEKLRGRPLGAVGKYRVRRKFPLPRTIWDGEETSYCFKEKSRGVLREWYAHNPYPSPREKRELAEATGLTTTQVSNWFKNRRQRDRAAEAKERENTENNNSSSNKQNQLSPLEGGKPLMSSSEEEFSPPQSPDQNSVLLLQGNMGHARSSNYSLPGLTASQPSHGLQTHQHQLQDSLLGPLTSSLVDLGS
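Compounds are tested against tagged Six1 and Eya2 proteins bridged by glutathione donor and nickel acceptor beads; after a one-hour incubation at 37 °C without light, AlphaScreen emission is recorded.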
PI4K2A inh – PI4K2A (human) kinase inhibition | Q9BTU6 | purified PI4K2A, ADP-Glo luminescence, 1 h; hits give low values | activity change, negative = inhibition, % at 76.9 µM | actives 0.13% (n = 420,000); in the data active = activity change below about -50%; inconclusive = mostly about -30% to -49%
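ADP-Glo luminescence measured ADP generated by PI4K2A enzyme (4 ug/mL before mixing) with 1.2 mM PI substrate (pre-mix) and 300 microM ATP (pre-mix). Tris pH7.5 buffer with MgCl2, Triton X-100; 1 h reaction at ambient temperature.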
CtBP-E1A inh – CtBP/E1A binding inhibition. AID 651724. AlphaScreen GST-E1A/His-CtBP binding, 1536-well; hits give low values. actives 0.49% (n = 340,000). activity change, % (test concentration not listed)
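Steps: dispense buffer (Tris pH 8.0, NaCl 300 mM, TCEP 1 mM, BSA, Tween 20); add 5X protein mix (GST-E1A, His-CtBP, 125 nM each); pin 23 nL compound; 2 h at 37 °C, dark; add 5X beads (50 ug/mL); 1 h; read.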
PI5P4Ka inh – PI5P4K alpha (human) kinase inhibition; P48426; PI5P4Kalpha enzyme, ADP-Glo luminescence, 60 min; hits give low values; max response, %; actives 1.2% (n = 330,000); active = max response of -50% or lower; inconclusive = between -30% and -50%; inactive = -30% or higher; note: value at the top dose of about 77 µM
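Single end-point luminescence (ADP-Glo) quantified ADP from PI5P4Kalpha turnover; ATP 5 microM final, 1 h at RT, 0.1% CHAPS and 0.28 mM EGTA in HEPES pH 7.4.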
pAkt inh – inhibitors of Akt phosphorylation; Neuro2A IGF-stimulated pAkt S473 HTRF, 20 min; hits give low values; actives 0.32% (n = 360,000); AID 651550; activity change, % for hits at 50 µM; in the data active = activity change below about -80%; inconclusive = mostly about -51% to -80%
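Neuro2A cells in DMEM with 0.5% FBS, overnight at 37 deg C, given compound at single 50 µM final, then IGF (6 nM final) for 20 min at 37 deg C. Lysed; phospho-Akt Ser473 by HTRF after 24 h, 665/615 ratio.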
ADP-Glo interf – ADP-Glo luciferase interference, PI5P4K counter-screen; Potency, µM (top dose mostly 76.9 µM), actives largely listed as inhibitors; 1,100 tested, under 10 active; shares compounds with PI5P4Ka inh; ADP-Glo detection counter-screen, luciferase luminescence, no enzyme; AID 743285; active = well fitted curve in the direction sought with a large enough effect; inconclusive = small, poorly fitted or top-dose-only effect, or another doubt; inactive = no such curve, though single readings can be large or run the other way
Of the large screens only hits and unclear results are named; the others gave an inactive call (follow-up assays come after a bar, where shown). The list is not random: actives were taken first. Their share in the collection is about 1.8%. Cut-off read from the data, not from the text of the source, unless noted: active = activity change below about -65%; inconclusive = mostly about -30% to -63%; inactive = weaker than that.

O=C(Nc1cc(S(=O)(=O)N2CCOCC2)ccc1O)c1ccc(NS(=O)(=O)c2ccc(Cl)s2)cc1	PI5P4Ka inh -59 | ADP-Glo interf inactive
Cc1csc(NC(=O)CSc2nncn2C)n1	pAkt inh inconclusive
Cc1ccc(S(=O)(=O)N(C(=O)c2ccco2)c2cc3sc(=O)oc3c3ccccc23)cc1	CtBP-E1A inh inconclusive, PI5P4Ka inh -56 | ADP-Glo interf inactive
O=C(Nc1cc(S(=O)(=O)N2CCOCC2)ccc1N1CCCC1)c1ccc2c(c1)S(=O)(=O)c1ccccc1C2=O	PI5P4Ka inh -77 | ADP-Glo interf inactive
CC1Cc2ccccc2N1C(=O)COC(=O)CCc1nc2ccccc2c(=O)[nH]1 (stereo unspecified)	PI5P4Ka inh -51 | ADP-Glo interf inactive
c1csc(CNc2nc(NCC3CCCCC3)c3sccc3n2)c1	none (no result: PI5P4Ka inh) | ADP-Glo interf inactive
Cc1ccc(Nc2nc(C)c3c(n2)CC(C)CC3=O)c(C)c1 (stereo unspecified)	none | ADP-Glo interf inactive
C/C(CC(C)C)=N/Nc1ccc([N+](=O)[O-])cc1[N+](=O)[O-]	Six1-Eya2 inh inconclusive (no result: CtBP-E1A inh)
CCOCCCNC(=O)Cn1cc2c(n1)CCCC2	none
O=C(CCSCCC(=O)NCc1ccco1)NCc1ccco1	PI4K2A inh inconclusive, PI5P4Ka inh inconclusive
CCN1CCN(Cc2oc(CO)cc(=O)c2O)CC1	none
COc1ccc(S(=O)(=O)N(C(=O)c2ccco2)c2cc3sc(=O)oc3c3ccccc23)cc1	PI5P4Ka inh -61 | ADP-Glo interf inactive
c1ccc(CNc2nc(NCC3CC3)nc3cc(-c4ccccc4)sc23)cc1	none (no result: PI5P4Ka inh) | ADP-Glo interf inactive
COc1ccccc1NC(=O)Cc1nnc(SCC(=O)Nc2ccccc2F)n1C	PI5P4Ka inh -67 | ADP-Glo interf inactive
Cc1ccn2c(NC3CCCC3)c(-c3cccs3)nc2c1	PI5P4Ka inh -65 | ADP-Glo interf inactive
N=c1oc2ccc3ccccc3c2cc1C(N)=S	PI5P4Ka inh -60 (no result: CtBP-E1A inh) | ADP-Glo interf inactive
COc1cccc(N2CCN(Cc3ccsc3)CC2)c1	none
CCOc1ccc(S(=O)(=O)N(C(=O)c2ccco2)c2cc3sc(=O)oc3c3ccccc23)cc1	PI5P4Ka inh -58 | ADP-Glo interf inactive
O=C(CCC(=O)c1cccs1)NNC(=O)c1ccc(Cl)cc1	none
O=C(Nc1ccc2nc(-c3ccco3)c(-c3ccco3)nc2c1)N1CCN(c2ccccn2)CC1	Six1-Eya2 inh inconclusive, PI4K2A inh inconclusive, PI5P4Ka inh -91 | ADP-Glo interf inactive
O=C(NCc1cc([N+](=O)[O-])ccc1O)c1cccc(NS(=O)(=O)c2ccccc2)c1	Six1-Eya2 inh -83, CtBP-E1A inh -89, PI5P4Ka inh -66 | ADP-Glo interf inactive
CC(C)c1ccc(CNc2nc(NCC3CC3)nc3ccsc23)cc1	none (no result: PI5P4Ka inh) | ADP-Glo interf inactive
CC1(C)[C@@H](O)CC[C@]2(C)[C@H]3C(=O)C=C4[C@@H]5C[C@@](C)(C(=O)O)CC[C@]5(C)CC[C@@]4(C)[C@]3(C)CC[C@@H]12	none
CCC(Cn1nnc2ccccc2c1=O)NC(=O)Nc1cccc(Cl)c1 (stereo unspecified)	none (no result: Six1-Eya2 inh, CtBP-E1A inh, PI5P4Ka inh, pAkt inh)
O=C(Nc1sc2c(c1C(=O)NCc1ccco1)CCCC2)c1ccc2c(c1)OCO2	none (no result: PI5P4Ka inh)
O=C(O)c1ccc(NS(=O)(=O)c2ccc3c(c2)C2C=CCC2C(c2ccccc2F)N3)cc1 (stereo unspecified)	PI5P4Ka inh -51 | ADP-Glo interf inactive
COCCn1c(=S)[nH]c2cc(C(=O)NCCc3ccccc3)ccc2c1=O	PI5P4Ka inh -58 | ADP-Glo interf inactive
CCOC(=O)/C(N=Nc1ccc(C(=O)O)cc1[N+](=O)[O-])=C(\C)O	none
COc1ccc(C(C(=O)NC2CCCC2)N(C(=O)c2snc(C(N)=O)c2N)c2cccc(O)c2)cc1 (stereo unspecified)	PI5P4Ka inh -55 | ADP-Glo interf inactive
O=C(C/C=N/OCc1ccccc1F)c1cnc(-c2ccc(Cl)cc2)s1	none
O=C(O)CCC(NC(=O)OCc1ccccc1)C(=O)O (stereo unspecified)	none
Cc1nnc(N/N=C/c2ccc(Br)cc2)n1N	CtBP-E1A inh inconclusive
CCC(=O)Nc1nnc(CCc2ccccc2)s1	PI5P4Ka inh inconclusive
COCCn1c(=S)[nH]c2cc(C(=O)N(CCO)Cc3ccccc3)ccc2c1=O	none
CC1(C(=O)NS(=O)(=O)c2cccc(OC(F)F)c2)CCN1C(=O)c1ccco1 (stereo unspecified)	none
Cc1ccc(C(=O)CSc2n[nH]c(C)n2)cc1	none (no result: PI5P4Ka inh)
COc1ccc(C2=NCCn3nc4cc(OC)ccc4c32)cc1	PI5P4Ka inh -82 | ADP-Glo interf inactive
O=C(CCNS(=O)(=O)c1ccccc1C(F)(F)F)N1CCN(c2ccccc2O)CC1	none
NC(=O)C1CCN(c2ccnc3cc(Cl)ccc23)CC1	none
Oc1cc2c(cc1C(c1ccc(Cl)c(Cl)c1)N1CCCC1)OCO2 (stereo unspecified)	PI5P4Ka inh -74 | ADP-Glo interf inactive
CCC(C)(C(=O)NC1CCCCC1)N(Cc1cccs1)C(=O)c1ccc(=O)[nH]c1 (stereo unspecified)	none
COc1ccccc1CNc1nc(NCc2ccc(C(C)C)cc2)c2sccc2n1	none (no result: PI5P4Ka inh) | ADP-Glo interf inactive
O=c1[nH]c2cc3c(cc2cc1CN(Cc1ccccc1)Cc1nnnn1Cc1ccco1)OCCO3	PI5P4Ka inh -54 | ADP-Glo interf inactive
COc1ccc(S(=O)(=O)N2CCOCC2)cc1NC(=O)c1cccc(-n2cccc2)c1	Six1-Eya2 inh inconclusive, PI4K2A inh inconclusive, PI5P4Ka inh -74 | ADP-Glo interf inactive
COc1ccc(CCNC(=O)c2ccccc2NS(=O)(=O)c2cc(C(=O)O)ccc2OC)cc1	none
CCCCNC(=O)Cn1nc(Cc2ccncc2)c2ccccc2c1=O	none (no result: CtBP-E1A inh)
Cc1ccc(S(=O)(=O)N2CCN(C(=O)COC(=O)/C=C/c3ccc(F)cc3)CC2)c(C)c1	none
O=C(Nc1cc(S(=O)(=O)N2CCOCC2)ccc1N1CCCC1)c1ccc(Cl)cc1	PI5P4Ka inh -51 | ADP-Glo interf inactive
O=C(CSc1n[nH]c(-c2ccc(Cl)cc2Cl)n1)Nc1ccccn1	none
O=C(COC(=O)CCc1nc2ccccc2c(=O)[nH]1)Nc1ccc(Cl)cn1	PI5P4Ka inh -55 | ADP-Glo interf inactive
O=C(c1ccc2nc(-c3ccco3)c(-c3ccco3)nc2c1)N1CCN(c2ncccn2)CC1	PI5P4Ka inh -53 | ADP-Glo interf inactive
Cc1ccc(C(=O)NC2CCN(C(=O)NC3CCCCC3)CC2)cc1	none
CCn1c(CC(=O)Nc2ccccc2F)nnc1SCC(=O)NC1CCCCC1	none | ADP-Glo interf inactive
CCOc1ccc(S(=O)(=O)N(C)CC(=O)NCc2ccco2)cc1	none
